Experimental findings from the supplement of paper PMC10849652 are described below.

About 7,900 targets were measured; listed, in parts, are those with a hit and a random draw of the rest. About 0.6% of all pairs of compound and target were hits. Values without a mark were called inactive.

Chain of UniProt P00846 (P00846 whole entry, looked up): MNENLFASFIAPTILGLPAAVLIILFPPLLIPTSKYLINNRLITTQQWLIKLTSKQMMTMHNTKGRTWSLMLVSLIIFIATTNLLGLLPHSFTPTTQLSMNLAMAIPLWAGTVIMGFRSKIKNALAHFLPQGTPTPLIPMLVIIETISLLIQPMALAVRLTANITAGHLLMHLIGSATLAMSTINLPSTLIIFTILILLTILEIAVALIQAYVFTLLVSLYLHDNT
Chain of UniProt Q7L1V2 (Q7L1V2 whole entry, looked up): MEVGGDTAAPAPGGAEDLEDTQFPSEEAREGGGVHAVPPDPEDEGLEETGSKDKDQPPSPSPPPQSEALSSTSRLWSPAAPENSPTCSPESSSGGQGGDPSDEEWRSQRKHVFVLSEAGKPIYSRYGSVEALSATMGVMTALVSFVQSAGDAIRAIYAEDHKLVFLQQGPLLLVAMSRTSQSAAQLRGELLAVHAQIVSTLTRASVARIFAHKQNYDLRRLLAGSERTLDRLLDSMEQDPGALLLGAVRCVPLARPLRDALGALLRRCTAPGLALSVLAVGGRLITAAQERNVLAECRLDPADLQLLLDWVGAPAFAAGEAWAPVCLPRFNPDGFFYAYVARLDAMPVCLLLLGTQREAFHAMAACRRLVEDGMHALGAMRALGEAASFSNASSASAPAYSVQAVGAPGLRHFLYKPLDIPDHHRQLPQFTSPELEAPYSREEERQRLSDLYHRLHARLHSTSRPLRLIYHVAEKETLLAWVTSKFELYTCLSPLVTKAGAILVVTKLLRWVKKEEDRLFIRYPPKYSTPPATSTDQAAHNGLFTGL
Chain of UniProt Q9NR45 (Q9NR45 whole entry, looked up): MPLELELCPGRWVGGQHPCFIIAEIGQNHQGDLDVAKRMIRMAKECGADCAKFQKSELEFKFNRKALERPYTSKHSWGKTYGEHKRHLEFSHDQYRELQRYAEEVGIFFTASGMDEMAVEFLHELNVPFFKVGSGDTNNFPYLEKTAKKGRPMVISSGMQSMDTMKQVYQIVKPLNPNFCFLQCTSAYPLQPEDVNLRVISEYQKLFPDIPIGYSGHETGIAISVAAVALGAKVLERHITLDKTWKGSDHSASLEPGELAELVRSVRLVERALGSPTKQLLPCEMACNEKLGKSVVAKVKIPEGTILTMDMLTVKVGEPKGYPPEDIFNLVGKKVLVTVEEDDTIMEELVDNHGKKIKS
Chain of UniProt Q92692 (Q92692 whole entry, looked up): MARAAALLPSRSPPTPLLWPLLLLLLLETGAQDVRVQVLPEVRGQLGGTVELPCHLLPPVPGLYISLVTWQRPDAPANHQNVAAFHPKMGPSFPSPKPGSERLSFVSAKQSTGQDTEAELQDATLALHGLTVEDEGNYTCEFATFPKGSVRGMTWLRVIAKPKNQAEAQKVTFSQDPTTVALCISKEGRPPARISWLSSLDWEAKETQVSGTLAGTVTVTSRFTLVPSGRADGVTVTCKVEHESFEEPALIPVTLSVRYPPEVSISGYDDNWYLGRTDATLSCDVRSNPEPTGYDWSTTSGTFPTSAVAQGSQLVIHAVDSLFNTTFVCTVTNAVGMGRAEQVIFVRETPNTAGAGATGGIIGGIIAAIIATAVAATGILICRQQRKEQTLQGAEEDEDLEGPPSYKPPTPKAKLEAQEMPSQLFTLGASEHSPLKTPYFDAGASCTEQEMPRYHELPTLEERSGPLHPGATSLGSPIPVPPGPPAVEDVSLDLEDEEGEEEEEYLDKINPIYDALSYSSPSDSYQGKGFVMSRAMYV
Chain of UniProt Q15014 (Q15014 whole entry, looked up): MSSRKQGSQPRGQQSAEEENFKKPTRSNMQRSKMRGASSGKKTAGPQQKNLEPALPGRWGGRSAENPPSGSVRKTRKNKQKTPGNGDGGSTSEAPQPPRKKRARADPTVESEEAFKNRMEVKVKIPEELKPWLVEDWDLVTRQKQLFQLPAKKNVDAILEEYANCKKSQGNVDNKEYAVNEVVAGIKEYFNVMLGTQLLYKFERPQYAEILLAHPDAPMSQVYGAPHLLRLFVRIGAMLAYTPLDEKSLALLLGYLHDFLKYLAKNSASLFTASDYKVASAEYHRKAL
Chain of UniProt P20585 (P20585 whole entry, looked up): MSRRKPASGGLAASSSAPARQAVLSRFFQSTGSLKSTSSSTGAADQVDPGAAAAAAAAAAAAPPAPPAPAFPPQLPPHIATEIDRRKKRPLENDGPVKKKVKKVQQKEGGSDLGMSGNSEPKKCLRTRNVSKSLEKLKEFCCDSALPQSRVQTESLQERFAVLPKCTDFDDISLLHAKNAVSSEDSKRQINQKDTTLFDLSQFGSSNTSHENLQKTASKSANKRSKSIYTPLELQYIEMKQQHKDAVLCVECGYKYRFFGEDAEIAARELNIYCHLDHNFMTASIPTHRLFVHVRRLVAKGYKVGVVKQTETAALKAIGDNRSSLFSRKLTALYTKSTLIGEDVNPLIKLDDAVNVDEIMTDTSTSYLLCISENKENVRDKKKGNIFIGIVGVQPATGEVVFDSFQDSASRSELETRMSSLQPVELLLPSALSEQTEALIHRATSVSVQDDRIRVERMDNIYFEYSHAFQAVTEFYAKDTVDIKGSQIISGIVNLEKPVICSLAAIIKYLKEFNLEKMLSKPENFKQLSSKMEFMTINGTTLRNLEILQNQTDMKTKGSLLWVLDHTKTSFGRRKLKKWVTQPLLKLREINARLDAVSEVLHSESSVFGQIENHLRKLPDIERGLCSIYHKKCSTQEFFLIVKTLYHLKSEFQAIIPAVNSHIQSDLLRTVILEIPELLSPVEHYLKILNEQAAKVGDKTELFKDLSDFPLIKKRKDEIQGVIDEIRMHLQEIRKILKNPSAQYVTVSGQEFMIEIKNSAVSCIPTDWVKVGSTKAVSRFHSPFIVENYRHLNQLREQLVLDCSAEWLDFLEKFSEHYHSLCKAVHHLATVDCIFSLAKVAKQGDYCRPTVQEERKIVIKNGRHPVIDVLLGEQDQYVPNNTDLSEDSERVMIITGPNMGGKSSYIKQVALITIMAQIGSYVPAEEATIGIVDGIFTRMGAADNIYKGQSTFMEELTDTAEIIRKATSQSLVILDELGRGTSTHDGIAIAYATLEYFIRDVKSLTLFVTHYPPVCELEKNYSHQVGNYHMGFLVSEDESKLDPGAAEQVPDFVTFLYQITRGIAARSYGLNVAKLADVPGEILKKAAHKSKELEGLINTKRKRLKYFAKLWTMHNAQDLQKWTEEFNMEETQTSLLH
Chain of UniProt P17568 (P17568 whole entry, looked up): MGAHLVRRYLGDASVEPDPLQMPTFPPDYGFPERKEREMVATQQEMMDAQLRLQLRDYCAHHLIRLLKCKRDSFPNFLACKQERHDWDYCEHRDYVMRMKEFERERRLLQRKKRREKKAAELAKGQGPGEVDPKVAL
Chain of UniProt Q9UMY1 (Q9UMY1 whole entry, looked up): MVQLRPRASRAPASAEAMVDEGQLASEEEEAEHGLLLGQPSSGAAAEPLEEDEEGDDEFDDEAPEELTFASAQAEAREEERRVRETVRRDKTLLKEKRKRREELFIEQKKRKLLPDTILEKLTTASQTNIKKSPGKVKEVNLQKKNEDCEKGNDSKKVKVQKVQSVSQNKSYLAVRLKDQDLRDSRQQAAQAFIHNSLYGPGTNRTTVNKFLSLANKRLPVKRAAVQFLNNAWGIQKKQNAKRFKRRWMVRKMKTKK
Chain of UniProt P22059 (P22059 whole entry, looked up): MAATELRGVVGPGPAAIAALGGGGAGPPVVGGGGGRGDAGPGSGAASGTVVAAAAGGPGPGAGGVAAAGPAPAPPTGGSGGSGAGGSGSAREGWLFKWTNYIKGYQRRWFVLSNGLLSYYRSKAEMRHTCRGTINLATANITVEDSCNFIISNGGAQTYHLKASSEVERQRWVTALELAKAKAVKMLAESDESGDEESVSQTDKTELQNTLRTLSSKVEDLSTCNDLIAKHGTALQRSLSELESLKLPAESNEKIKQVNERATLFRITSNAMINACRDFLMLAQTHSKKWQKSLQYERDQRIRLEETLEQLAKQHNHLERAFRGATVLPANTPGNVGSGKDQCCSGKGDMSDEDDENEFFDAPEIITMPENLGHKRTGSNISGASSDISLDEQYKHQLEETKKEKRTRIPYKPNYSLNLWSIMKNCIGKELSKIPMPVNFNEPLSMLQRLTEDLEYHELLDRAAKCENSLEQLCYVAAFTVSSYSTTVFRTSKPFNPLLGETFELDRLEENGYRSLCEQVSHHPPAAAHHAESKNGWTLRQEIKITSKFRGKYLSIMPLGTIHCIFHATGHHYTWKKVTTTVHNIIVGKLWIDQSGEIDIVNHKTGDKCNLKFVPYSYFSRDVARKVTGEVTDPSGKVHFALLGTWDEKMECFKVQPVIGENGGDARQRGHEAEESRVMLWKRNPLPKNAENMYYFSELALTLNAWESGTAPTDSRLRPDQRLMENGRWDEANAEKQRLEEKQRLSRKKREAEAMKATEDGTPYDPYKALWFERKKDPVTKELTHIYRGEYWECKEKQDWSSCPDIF
Chain of UniProt O00566 (O00566 whole entry, looked up): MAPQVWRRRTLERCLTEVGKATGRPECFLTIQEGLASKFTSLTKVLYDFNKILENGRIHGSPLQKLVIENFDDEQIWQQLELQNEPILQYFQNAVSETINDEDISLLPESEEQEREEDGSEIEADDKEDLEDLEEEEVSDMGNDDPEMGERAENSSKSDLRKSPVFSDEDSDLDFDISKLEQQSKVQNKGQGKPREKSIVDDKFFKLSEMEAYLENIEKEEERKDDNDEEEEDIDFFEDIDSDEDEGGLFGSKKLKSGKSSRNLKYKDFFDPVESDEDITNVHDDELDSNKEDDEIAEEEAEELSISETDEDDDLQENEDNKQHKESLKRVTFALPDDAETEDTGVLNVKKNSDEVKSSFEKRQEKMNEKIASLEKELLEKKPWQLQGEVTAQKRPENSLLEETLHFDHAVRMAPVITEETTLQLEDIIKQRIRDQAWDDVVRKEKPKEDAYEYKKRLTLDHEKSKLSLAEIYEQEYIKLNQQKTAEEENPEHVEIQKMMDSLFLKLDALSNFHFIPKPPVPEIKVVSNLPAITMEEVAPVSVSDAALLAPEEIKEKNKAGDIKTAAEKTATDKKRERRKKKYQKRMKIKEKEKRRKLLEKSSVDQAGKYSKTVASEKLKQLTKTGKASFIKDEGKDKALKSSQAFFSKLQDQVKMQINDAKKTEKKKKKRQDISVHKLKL

Compound in the assay: CC1=C(C=C(C=C1)NC(=O)C2=CC(=CC=C2)N(C)C)NC(=O)C3=CC=C(C=C3)O
Briefly: log2 fold change, soluble protein after heating vs DMSO (PISA); higher = thermal stabilisation; K562 cells, 10 uM, 30 min; active = over 0.2 and 3.5 SD of the protein, either way, in both replicates (recomputed). The method in brief:
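Thermal stability values are relative to control samples and come from duplicates. They are expressed as log2 fold changes. For measurement, K562 cells (2×10^6 cells/mL) received 10 μM compound for 30 min, and aliquots were heated for 3 min over 48°C-58°C, pooled, and extracted at 4°C in PBS with 0.5% NP-40. Soluble protein, the supernatant after 21,000xg for 90 min, was quantified by TMTpro 16plex LC-MS/MS with equalised channel sums.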
Turning to MORF4L2 (UniProt Q15014), the log2 fold change is -0.061.

For the target MRPL46 (UniProt Q9H2W6), the log2 fold change is -0.044.

NCKAP1 isoform 2 (UniProt Q9Y2A7): the log2 fold change is 0.009.

On to MSTO1 (UniProt Q9BUK6), for which the log2 fold change was -0.052.

For MSH3 (UniProt P20585), the log2 fold change is -0.033.

In the case of NANS (UniProt Q9NR45), the log2 fold change is -0.02.

Take OSTC (UniProt Q9NRP0): the log2 fold change was 0.001.

On to NCOR1 (UniProt O75376), for which the log2 fold change is -0.075.

In the case of MRPS21 (UniProt P82921), the log2 fold change is -0.059.

In the case of NISCH (UniProt Q9Y2I1), the log2 fold change was -0.07.

For the target NUP85 (UniProt Q9BW27), the log2 fold change was 0.025.

Turning to MPHOSPH10 (UniProt O00566), the log2 fold change is -0.01.

For the target NOP58 (UniProt Q9Y2X3), the log2 fold change is -0.012.

For MRPS26 (UniProt Q9BYN8), the log2 fold change was -0.083.

On to MRPS24 (UniProt Q96EL2), for which the log2 fold change was -0.037.

For the target MON1B (UniProt Q7L1V2), the log2 fold change was -0.003.

Regarding OSBP (UniProt P22059), the log2 fold change is -0.011.

MINK1 (UniProt Q8N4C8): the log2 fold change is 0.038.

Consider MRPS9 (UniProt P82933), for which the log2 fold change is -0.025.

In the case of NR2C2 isoform 2 (UniProt P49116), the log2 fold change is 0.029.

As for NUP107 (UniProt P57740), the log2 fold change is 0.085.

PAFAH1B2 (UniProt P68402): the log2 fold change is 0.005.

With MXRA7 (UniProt P84157), the log2 fold change was -0.015.

As to NOP53 (UniProt Q9NZM5), the log2 fold change is 0.005.

Consider MRPS25 (UniProt P82663), for which the log2 fold change is -0.009.

Take MND1 (UniProt Q9BWT6): the log2 fold change was 0.021.

Turning to OTUD6B (UniProt Q8N6M0), the log2 fold change is -0.002.

As for NDUFB8 (UniProt O95169), the log2 fold change is -0.068.

Turning to OXSR1 (UniProt O95747), the log2 fold change is -0.11.

On to NOL7 (UniProt Q9UMY1), for which the log2 fold change is -0.055.

Turning to MRPL34 (UniProt Q9BQ48), the log2 fold change is -0.01.

As for MT-ATP6 (UniProt P00846), the log2 fold change was 0.041.

MRPS35 (UniProt P82673): the log2 fold change is -0.013.

Consider NECTIN2 (UniProt Q92692), for which the log2 fold change is -0.026.

On to NAA38 isoform 2 (UniProt Q9BRA0), for which the log2 fold change was 0.041.

Turning to NPC1 (UniProt O15118), the log2 fold change is 0.01.

On to NOSIP (UniProt Q9Y314), for which the log2 fold change is -0.2.

As for NDUFB7 (UniProt P17568), the log2 fold change is -0.006.

PACS1 (UniProt Q6VY07): the log2 fold change is -0.031.
